One assay addresses Albumin (Bos taurus) (UniProt P02769). Briefly: compounds binding labelled BSA control protein – biochemical, small-molecule microarray, Alexa647 label, 635/667 nm fluorescence, artefact control for SMM control protein annotation, profiling panel (AID 1118).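 Also: score merges 667 nm emission intensity and signal-to-noise per printed compound spot.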 Particulars: BSA-A647 binding, fluorescence 635 nm, higher = more signal.
Assay [1] is described as follows: probe aXIP binding to arrayed compounds – biochemical, NeuroSMM set, 635/667 nm fluorescence, primary screen (AID 1119).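 Also: probe is the protein aXip251-270 applied at 1 µg/mL to compound-printed slides; binding of probe to printed compounds measured as 667 nm fluorescence plus signal to noise.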 As to conditions: small-molecule microarray, higher = more signal, called active from +8 up or from −8 down.
Assay [2] can be described thus: probe aNOTCH3 binding on compound microarray – biochemical, small-molecule microarray, 635/667 nm fluorescence, primary screen (AID 1120).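 Also: probe is a biotin-tagged antibody raised against NOTCH3 rather than NOTCH3 protein; score merges spot fluorescence near 667 nm with spot signal to noise.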 As to conditions: higher = more signal.
A short description of assay [3]: probe aNOTCH2 binding on compound microarray – biochemical, small-molecule microarray, 635/667 nm fluorescence, primary screen (AID 1121).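 Also: score merges feature fluorescence read at 667 nm with its signal to noise.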 Particulars: higher = more signal.
Assay [4] deals with Carbonic anhydrase 2 (Homo sapiens) (UniProt P00918). Briefly: compounds binding carbonic anhydrase 2 – biochemical, small-molecule microarray, Alexa647-labelled CAII, profiling panel (AID 1122). As to conditions: CAII-A647 binding fluorescence, higher = more signal.
Assay [5] can be described thus: COS7 lysate on small-molecule microarray, probe aHis, 635 nm (AID 1123).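 Also: z-score combines 667nm fluorescence intensity with signal-to-noise per printed compound spot.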 Particulars: COS7 cell lysate, fluorescence, higher = more signal.
Assay [6] can be described thus: probe aLAP1 signal on lysate-treated microarray – cell lysate, small-molecule microarray, COS7 lysate, primary screen (AID 1124).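 Also: lysate comes from COS7 cells expressing LAP1 and is applied at 0.3 µg/mL; score merges spot fluorescence near 667 nm with signal-to-noise over triplicate slides.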 Particulars: probe aLAP1, fluorescence, higher = more signal.
For another assay, the system named is Sam68 (KHDRBS1). Briefly: compounds binding KHDRBS1 protein – biochemical, small-molecule microarray, 635 nm fluorescence, primary screen (AID 1125).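 Also: score merges 667 nm channel intensity with signal to noise over triplicate slides.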 As to conditions: higher = more signal.
Assay [7] relates to Chordin-like protein 2 (CHRDL2). Briefly: compounds binding chordin-like 2 – biochemical, small-molecule microarray, 635 nm fluorescence, primary screen (AID 1126).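 Also: printed compound slides probed with Chrdl2 protein at 4 µg/mL for 1 h at 4 C; score merges 667 nm emission intensity with signal to noise over three replicate slides.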 Particulars: fluorescence 635 nm, higher = more signal.
Assay [8] addresses Concanavalin-A (Canavalia ensiformis) (UniProt P02866). Put plainly: compounds binding concanavalin A lectin – biochemical, small-molecule microarray, Alexa647 label, 635 nm, artefact control for SMM control protein annotation, primary screen (AID 1127).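 Also: z combines 667 nm emission intensity with signal-to-noise across three replicate slides.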 As to conditions: ConA-A647 binding fluorescence, higher = more signal.
Assay [9] can be described thus: compounds binding Alexa647 anti-His antibody – biochemical, small-molecule microarray, 635 nm fluorescence, artefact control for SMM control protein annotation, primary screen (AID 1128).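 Also: score merges feature fluorescence with signal-to-noise for each printed compound spot.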 Particulars: higher = more signal.
Assay [10] has as its system Human papillomavirus type 1a E7 protein (residues 1-88). Briefly: HPV1a E7 small-molecule binders, primary screen, biochemical, small-molecule microarray, residues 1-88, 635 nm (AID 1129). Particulars: small-molecule microarray binding, fluorescence 635 nm; higher = more signal.
The target in assay [11] is Focal adhesion kinase 1 (Homo sapiens) (UniProt Q05397). Put plainly: PTK2 protein binding on printed compound slides – biochemical, small-molecule microarray, 635/667 nm fluorescence, BSA, DTT, primary screen (AID 1130).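 Also: composite of spot emission at 667 nm and signal to noise over triplicate slides.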 Particulars: 635 nm fluorescence, higher = more signal.
For assay [12], the system named is Fibrinogen (Alexa647-labelled). Put plainly: Alexa647-fibrinogen binding to printed small molecules – biochemical, small-molecule microarray, 635/667 nm fluorescence, artefact control for SMM control-protein annotation, profiling panel (AID 1131).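 Also: z-score merges 667 nm fluorescence with per-spot signal-to-noise over triplicate slides.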 Particulars: fibrinogen-A647 binding fluorescence, higher = more signal.
Assay [13] concerns the target Follistatin (Homo sapiens) (UniProt P19883). Put plainly: FST protein binding to printed compounds – biochemical, small-molecule microarray, 635/667 nm fluorescence, primary screen (AID 1132). Particulars: 635 nm fluorescence, higher = more signal.
Assay [14] addresses Fibroblast growth factor 2 (Homo sapiens) (UniProt P09038). Briefly: basic fibroblast growth factor binding to printed compounds – biochemical, small-molecule microarray, 635/667 nm fluorescence, primary screen (AID 1133). Particulars: FGF2, fluorescence 635/667, higher = more signal.
Assay [15] can be described thus: JC-1 mitochondrial potential readout, lung cancer cells – cell-based, A549, JC-1 fluorescence, basal, 24 h, 100 nL, profiling panel (AID 1138).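 Also: A549 lung adenocarcinoma cells under basal conditions with no added stimulus; test concentration not given here.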 Particulars: higher = more signal.
In the next assay the test system is Lefty1. Put plainly: Lefty1 protein binding to printed compounds – biochemical, small-molecule microarray, 635/667 nm fluorescence, primary screen (AID 1139). As to conditions: fluorescence 635/667, higher = more signal.
The test system of assay [16] is wheat germ agglutinin (Triticum aestivum), Alexa647-labelled. Put plainly: Alexa647-WGA lectin binding to printed small molecules – biochemical, small-molecule microarray, 635/667 nm fluorescence, artefact control for SMM control-protein annotation, profiling panel (AID 1140).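 Also: score merges 667 nm feature emission with signal to noise over triplicate slides.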 As to conditions: WGA-A647 binding, 635 nm fluorescence, higher = more signal.
Assay [17] has as its target Luciferin 4-monooxygenase (Photinus pyralis) (UniProt P08659). Briefly: inhibition of purified Photinus pyralis luciferase – biochemical, luminescence, purified enzyme, 2006 set, primary screen (AID 1141).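 Also: cell-free assay with purified firefly luciferase at 100 ng per well in PBS; test concentration not given here.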 As to conditions: purified firefly luciferase, SteadyGlo luminescence, 30 min; higher = more signal, called active from +8 up or from −8 down.

Active and inactive are the calls of the source.

Chain of Albumin (Bos taurus) (P02769 whole entry, looked up): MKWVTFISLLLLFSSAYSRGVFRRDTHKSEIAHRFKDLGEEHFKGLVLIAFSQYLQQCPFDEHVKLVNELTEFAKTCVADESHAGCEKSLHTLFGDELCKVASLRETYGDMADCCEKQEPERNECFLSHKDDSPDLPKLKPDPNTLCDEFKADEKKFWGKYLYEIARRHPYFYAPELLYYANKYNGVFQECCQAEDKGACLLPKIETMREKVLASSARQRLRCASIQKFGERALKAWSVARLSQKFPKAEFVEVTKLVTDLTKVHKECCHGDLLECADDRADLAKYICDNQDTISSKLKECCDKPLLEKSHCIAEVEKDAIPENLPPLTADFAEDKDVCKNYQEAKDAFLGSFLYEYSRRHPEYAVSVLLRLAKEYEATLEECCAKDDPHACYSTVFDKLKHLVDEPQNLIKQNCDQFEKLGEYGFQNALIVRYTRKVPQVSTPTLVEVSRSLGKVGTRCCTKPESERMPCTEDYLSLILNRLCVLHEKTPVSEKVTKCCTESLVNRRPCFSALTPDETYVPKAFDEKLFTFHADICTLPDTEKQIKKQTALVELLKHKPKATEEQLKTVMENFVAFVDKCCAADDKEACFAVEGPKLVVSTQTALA
Chain of Luciferin 4-monooxygenase (Photinus pyralis) (P08659 whole entry, looked up): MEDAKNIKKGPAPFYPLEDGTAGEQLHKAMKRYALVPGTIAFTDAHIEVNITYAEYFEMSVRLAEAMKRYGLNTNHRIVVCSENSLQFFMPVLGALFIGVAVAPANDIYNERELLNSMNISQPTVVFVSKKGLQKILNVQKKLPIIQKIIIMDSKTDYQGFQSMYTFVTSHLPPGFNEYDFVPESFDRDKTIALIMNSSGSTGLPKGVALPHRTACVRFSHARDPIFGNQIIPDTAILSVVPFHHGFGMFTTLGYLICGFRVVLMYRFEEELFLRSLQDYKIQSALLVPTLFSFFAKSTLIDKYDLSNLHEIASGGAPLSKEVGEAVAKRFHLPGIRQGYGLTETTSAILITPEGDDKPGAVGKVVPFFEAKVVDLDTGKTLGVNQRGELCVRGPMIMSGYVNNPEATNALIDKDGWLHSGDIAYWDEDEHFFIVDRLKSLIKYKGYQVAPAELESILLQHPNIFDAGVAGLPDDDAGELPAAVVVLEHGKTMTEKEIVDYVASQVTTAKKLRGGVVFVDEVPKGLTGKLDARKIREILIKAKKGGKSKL
Chain of Fibroblast growth factor 2 (Homo sapiens) (P09038 whole entry, looked up): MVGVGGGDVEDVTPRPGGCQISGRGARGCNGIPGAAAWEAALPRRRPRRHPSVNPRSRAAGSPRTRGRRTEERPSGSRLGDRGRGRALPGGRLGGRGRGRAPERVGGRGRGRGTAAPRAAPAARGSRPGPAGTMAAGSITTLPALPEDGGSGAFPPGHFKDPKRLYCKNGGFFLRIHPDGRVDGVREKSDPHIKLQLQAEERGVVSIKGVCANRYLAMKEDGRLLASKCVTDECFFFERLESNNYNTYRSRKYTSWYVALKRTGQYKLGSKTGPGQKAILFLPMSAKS
Chain of Concanavalin-A (Canavalia ensiformis) (P02866 whole entry, looked up): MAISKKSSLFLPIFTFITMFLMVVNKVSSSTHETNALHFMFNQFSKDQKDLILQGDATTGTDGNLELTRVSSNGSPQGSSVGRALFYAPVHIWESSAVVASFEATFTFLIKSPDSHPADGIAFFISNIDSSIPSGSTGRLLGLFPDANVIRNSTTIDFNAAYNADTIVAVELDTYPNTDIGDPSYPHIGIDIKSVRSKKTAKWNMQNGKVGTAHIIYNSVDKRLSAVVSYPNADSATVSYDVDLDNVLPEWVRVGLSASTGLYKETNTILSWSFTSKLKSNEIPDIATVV
Chain of Focal adhesion kinase 1 (Homo sapiens) (Q05397 whole entry, looked up): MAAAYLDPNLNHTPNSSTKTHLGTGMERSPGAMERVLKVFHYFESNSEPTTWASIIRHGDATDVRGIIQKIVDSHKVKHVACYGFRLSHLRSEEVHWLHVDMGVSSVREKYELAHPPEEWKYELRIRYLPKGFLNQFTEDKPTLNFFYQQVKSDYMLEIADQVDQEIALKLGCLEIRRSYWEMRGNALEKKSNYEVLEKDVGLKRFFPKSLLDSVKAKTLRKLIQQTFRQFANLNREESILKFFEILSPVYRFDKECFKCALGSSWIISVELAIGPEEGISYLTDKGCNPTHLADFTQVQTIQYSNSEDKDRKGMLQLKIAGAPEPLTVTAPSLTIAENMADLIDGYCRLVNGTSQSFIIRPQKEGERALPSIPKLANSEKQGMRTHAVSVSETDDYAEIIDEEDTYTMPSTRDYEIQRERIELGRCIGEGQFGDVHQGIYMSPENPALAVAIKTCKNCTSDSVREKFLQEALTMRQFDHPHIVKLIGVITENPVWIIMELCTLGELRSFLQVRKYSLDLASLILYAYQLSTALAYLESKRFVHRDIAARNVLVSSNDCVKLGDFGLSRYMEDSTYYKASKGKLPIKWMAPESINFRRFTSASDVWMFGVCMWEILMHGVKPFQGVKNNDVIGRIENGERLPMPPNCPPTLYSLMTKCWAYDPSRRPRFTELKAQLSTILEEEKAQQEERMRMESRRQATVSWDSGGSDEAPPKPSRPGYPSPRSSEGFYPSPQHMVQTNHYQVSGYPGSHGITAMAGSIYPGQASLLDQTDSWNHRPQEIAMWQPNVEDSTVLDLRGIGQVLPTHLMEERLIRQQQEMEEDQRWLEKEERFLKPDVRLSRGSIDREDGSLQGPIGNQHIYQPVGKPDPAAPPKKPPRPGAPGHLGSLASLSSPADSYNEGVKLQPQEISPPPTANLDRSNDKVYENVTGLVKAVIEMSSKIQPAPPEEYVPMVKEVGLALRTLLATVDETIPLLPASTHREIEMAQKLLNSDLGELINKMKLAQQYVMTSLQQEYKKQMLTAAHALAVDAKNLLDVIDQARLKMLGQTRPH
Chain of Follistatin (Homo sapiens) (P19883 whole entry, looked up): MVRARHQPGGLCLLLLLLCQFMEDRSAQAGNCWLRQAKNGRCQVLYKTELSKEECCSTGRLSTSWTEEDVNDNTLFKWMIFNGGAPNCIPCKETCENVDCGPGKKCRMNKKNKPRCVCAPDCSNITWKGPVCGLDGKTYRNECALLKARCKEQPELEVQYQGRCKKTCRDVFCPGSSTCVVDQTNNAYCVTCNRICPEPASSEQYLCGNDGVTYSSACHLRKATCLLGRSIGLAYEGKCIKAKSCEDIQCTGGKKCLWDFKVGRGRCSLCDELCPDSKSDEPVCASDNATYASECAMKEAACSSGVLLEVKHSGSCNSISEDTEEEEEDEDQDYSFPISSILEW

As for `C=CCOC(=O)[C@H]1[C@@H]2C(=O)O[C@@H](c3ccccc3)[C@@H](c3ccccc3)N2[C@@H](c2ccc(OCCOC(=O)[C@H]3C[C@H]4C(=O)N[C@@H](CC(C)C)C(=O)N4[C@H]3c3cccc(OCCO)c3)cc2)[C@]12C(=O)Nc1ccc(I)cc12`, the composite z-score in the assay with Albumin (Bos taurus) was -0.172; in [2] it was 0.233; in assay [3] it was -0.107; in [4], 0.518; in [5], 1.15; in [6] it was 0.239. Also, the composite z-score is 1.32 in the assay with Sam68 (KHDRBS1); 1.29 in [7]; 1.11 in assay [8]; 2 in [9]; 1.18 in assay [10]; 0.84 in assay [11]. In addition, the composite z-score was 0.452 in assay [12]; 1.36 in [13]; 1.71 in [14]; 1.22 in the assay with Lefty1; 0.437 in assay [16]. Moreover, in [1], the composite Z-score is 0.628 (inactive). Besides, the z-score in [15] is -0.175; in assay [17], -1.48 (inactive).

As for `CN1C(=O)C2C=CC(C(O)COCc3ccccc3)N(N(c3ccccc3)c3ccccc3)C2C1=O` (stereo not given), the composite z-score was 0.319 with Albumin (Bos taurus); 0.227 in [2]; -0.0173 in assay [3]; 0.412 in assay [4]; 1.62 in [5]; 0.0687 in [6]. Further, the composite z-score in the assay with Sam68 (KHDRBS1) is 1.05; in [7], -0.571; in [8], 0.671; in assay [9], 0.087; in assay [10] it was 1.19; in assay [11] it was 0.75. Besides, the composite z-score in assay [12] is 0.56; in assay [13], 0.265; in assay [14], -0.483; with Lefty1, 0.216; in [16] it was 0.508. For the same compound, the composite Z-score in assay [1] is 0.453 (inactive). The figures for the z-score in [15] and in assay [17] were 1.12 and -1.06 (inactive), respectively.

With `C=CCNC(=O)[C@H]1[C@@H]2C(=O)O[C@@H](c3ccccc3)[C@@H](c3ccccc3)N2[C@@H](c2ccc(O)cc2)[C@]12C(=O)N(C(=O)OCCOC)c1ccccc12`, the composite z-score with Albumin (Bos taurus) is 0.299; in assay [2] it was -0.091; in assay [3], 0.0487; in [4], 0.385; in assay [5], 2.18; in assay [6], 0.701. Besides, the composite z-score turned out to be 1.17 with Sam68 (KHDRBS1); 0.0889 in assay [7]; 0.745 in assay [8]; 3.08 in [9]; 1.24 in assay [10]; 0.484 in [11]. In addition, the composite z-score in assay [12] is 0.886; in [13], 0.852; in assay [14], 0.198; in the assay on Lefty1, 0.31; in assay [16], 0.708. In assay [1], the composite Z-score is 0.255 (inactive). The z-score in assay [15] is -0.8; in [17], -0.109 (inactive).

`CO[C@]12C=C(Br)[C@@H](C[C@@H]1c1cccc(C)c1)[C@@]1(CO1)C2=O`: the composite z-score was 0.223 with Albumin (Bos taurus); -0.0311 in assay [2]; -0.132 in [3]; 0.354 in assay [4]; 0.288 in [5]; -0.071 in assay [6]. The composite z-score with Sam68 (KHDRBS1) was 0.189; in [7], 0.306; in assay [8] it was 0.123; in assay [9] it was 0.177; in assay [10], -0.322; in assay [11], -0.129. In addition, the composite z-score in assay [12] was -0.407; in [13], 0.415; in assay [14] it was 0.391; in the assay with Lefty1 it was 0.802; in assay [16] it was -0.0489. Further, the composite Z-score in [1] is 0.379 (inactive). Moreover, the results for the z-score in assay [15] and in [17] were -0.645 and 1.02 (inactive), respectively.

In the case of `COc1ccc([Si](C)(C)[C@@H]2[C@@H](CC(=O)N3Cc4ccccc4C[C@H]3CO)O[C@]3(C(=O)N(Cc4cccc(N5C(=O)c6cccc7cccc5c67)c4)c4ccccc43)[C@H]2C)cc1`, the composite z-score was -0.566 in the assay with Albumin (Bos taurus); 0.143 in assay [2]; -0.0928 in assay [3]; 0.598 in assay [4]; 1.26 in [5]; -0.235 in assay [6]. In addition, the composite z-score in the assay on Sam68 (KHDRBS1) was found to be 0.817; in assay [7], 1.27; in assay [8], 1.12; in [9] it was 0.846; in [10], 0.956; in [11] it was 0.434. The composite z-score in assay [12] came out at 0.883; in assay [13], 1.35; in assay [14] it was 1.62; in the assay with Lefty1, 0.937; in assay [16] it was 0.423. Further, in assay [1], the composite Z-score is -0.0894 (inactive). Besides, the z-score in assay [15] is 0.129; in assay [17] it was -0.347 (inactive).

The values are drawn from PubChem BioAssay.
